Measurements: paper PMC11062922 (Nature Chemical Biology, 2023)
Like-named read-outs stand apart in the source and are kept apart here.

Assays:
CDK16 = system: CDK16; set-up: species or system human, MV4-11 + K-562 + COLO205 + SK-N-BE2 + OVCAR-8; details: read-out: apparent Kd, n = 1
CDK17 = system: CDK17; set-up: species or system human, MV4-11 + K-562 + COLO205 + SK-N-BE2 + OVCAR-8; details: read-out: apparent Kd, n = 1
CDK2 = system: CDK2; set-up: species or system human, MV4-11 + K-562 + COLO205 + SK-N-BE2 + OVCAR-8; details: read-out: apparent Kd, n = 1
CSNK2A1;CSNK2A3 = system: CSNK2A1;CSNK2A3; set-up: species or system human, MV4-11 + K-562 + COLO205 + SK-N-BE2 + OVCAR-8; details: read-out: apparent Kd; compound concentrations:100 nM and 1000 nM (sheet 'Samples'); n = 1
CSNK2A2 = system: CSNK2A2; set-up: species or system human, MV4-11 + K-562 + COLO205 + SK-N-BE2 + OVCAR-8; details: read-out: apparent Kd; compound concentrations:100 nM and 1000 nM (sheet 'Samples'); n = 1
ERCC2 = system: ERCC2; set-up: species or system human, MV4-11 + K-562 + COLO205 + SK-N-BE2 + OVCAR-8; details: read-out: apparent Kd; compound concentrations:100 nM and 1000 nM (sheet 'Samples'); n = 1
MYLK3 = system: MYLK3; set-up: species or system human, MV4-11 + K-562 + COLO205 + SK-N-BE2 + OVCAR-8; details: read-out: apparent Kd; compound concentrations:100 nM and 1000 nM (sheet 'Samples'); n = 1
Q6ZSR9 = Q6ZSR9 (human, UniProt Q6ZSR9); set-up: species or system MV4-11 + K-562 + COLO205 + SK-N-BE2 + OVCAR-8; details: read-out: apparent Kd; compound concentrations:100 nM and 1000 nM (sheet 'Samples'); n = 1
Sequence of Q6ZSR9 (Q6ZSR9 whole entry, looked up): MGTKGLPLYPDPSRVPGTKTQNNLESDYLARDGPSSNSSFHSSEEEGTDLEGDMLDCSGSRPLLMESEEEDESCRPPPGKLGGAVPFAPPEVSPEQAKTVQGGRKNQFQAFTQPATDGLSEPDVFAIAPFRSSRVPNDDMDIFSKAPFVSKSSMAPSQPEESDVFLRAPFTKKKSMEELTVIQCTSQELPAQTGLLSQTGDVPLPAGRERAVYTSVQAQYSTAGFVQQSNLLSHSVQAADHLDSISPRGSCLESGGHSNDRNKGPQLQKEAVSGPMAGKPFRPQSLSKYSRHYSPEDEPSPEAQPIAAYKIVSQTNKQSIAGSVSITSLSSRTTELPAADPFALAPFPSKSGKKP

TTK = system: TTK; set-up: species or system human, MV4-11 + K-562 + COLO205 + SK-N-BE2 + OVCAR-8; details: read-out: apparent Kd; compound concentrations:100 nM and 1000 nM (sheet 'Samples'); n = 1
CDK10 = system: CDK10; set-up: species or system human, MV4-11 + K-562 + COLO205 + SK-N-BE2 + OVCAR-8; details: read-out: apparent Kd; compound concentrations:100 nM and 1000 nM (sheet 'Samples'); n = 1
DJA1 = system: T1, DJA1; set-up: species or system human, MV4-11 + K-562 + COLO205 + SK-N-BE2 + OVCAR-8; details: read-out: apparent Kd, n = 1
T1 construct: gene DNAJA1

GSK3A = system: GSK3A; set-up: species or system human, MV4-11 + K-562 + COLO205 + SK-N-BE2 + OVCAR-8; details: read-out: apparent Kd, compound concentrations: 100 nM and 1000 nM (sheet 'Samples'), n = 1
GSK3B = system: GSK3B; set-up: species or system human, MV4-11 + K-562 + COLO205 + SK-N-BE2 + OVCAR-8; details: read-out: apparent Kd, compound concentrations: 100 nM and 1000 nM (sheet 'Samples'), n = 1
NQO2 = system: NQO2; set-up: species or system human, MV4-11 + K-562 + COLO205 + SK-N-BE2 + OVCAR-8; details: read-out: apparent Kd, compound concentrations: 100 nM and 1000 nM (sheet 'Samples'), n = 1
PDXK = system: PDXK; set-up: species or system human, MV4-11 + K-562 + COLO205 + SK-N-BE2 + OVCAR-8; details: read-out: apparent Kd; compound concentrations: 100 nM and 1000 nM (sheet 'Samples'), CATDS: 0.14245217988019501; n = 1
CDK6 = system: CDK6; set-up: species or system human, MV4-11 + K-562 + COLO205 + SK-N-BE2 + OVCAR-8; details: read-out: apparent Kd; compound concentrations: 100 nM and 1000 nM (sheet 'Samples'), CATDS: 5.8978881187618598E-2; n = 1
CDK9 = system: CDK9; set-up: species or system human, MV4-11 + K-562 + COLO205 + SK-N-BE2 + OVCAR-8; details: read-out: apparent Kd; compound concentrations: 100 nM and 1000 nM (sheet 'Samples'), CATDS: 7.0025924153680405E-2; n = 1
CDKL5 = system: CDKL5; set-up: species or system human, MV4-11 + K-562 + COLO205 + SK-N-BE2 + OVCAR-8; details: read-out: apparent Kd; compound concentrations: 100 nM and 1000 nM (sheet 'Samples'), CATDS: 0.107974532487744; n = 1
DYRK1A = system: DYRK1A; set-up: species or system human, MV4-11 + K-562 + COLO205 + SK-N-BE2 + OVCAR-8; details: read-out: apparent Kd; compound concentrations: 100 nM and 1000 nM (sheet 'Samples'), CATDS: 7.1113198150105694E-2; n = 1
MAPK14 = system: MAPK14; set-up: species or system human, MV4-11 + K-562 + COLO205 + SK-N-BE2 + OVCAR-8; details: read-out: apparent Kd; compound concentrations: 100 nM and 1000 nM (sheet 'Samples'), CATDS: 5.6581371759273497E-2; n = 1
MAPK7 = system: MAPK7; set-up: species or system human, MV4-11 + K-562 + COLO205 + SK-N-BE2 + OVCAR-8; details: read-out: apparent Kd; compound concentrations: 100 nM and 1000 nM (sheet 'Samples'), CATDS: 4.4821094432651497E-2; n = 1
MAPK9 = system: MAPK9; set-up: species or system human, MV4-11 + K-562 + COLO205 + SK-N-BE2 + OVCAR-8; details: read-out: apparent Kd; compound concentrations: 100 nM and 1000 nM (sheet 'Samples'), CATDS: 4.6942214024324101E-2; n = 1
MELK = system: MELK; set-up: species or system human, MV4-11 + K-562 + COLO205 + SK-N-BE2 + OVCAR-8; details: read-out: apparent Kd; compound concentrations: 100 nM and 1000 nM (sheet 'Samples'), CATDS: 4.5559662583992203E-2; n = 1
PRKD2 = system: PRKD2; set-up: species or system human, MV4-11 + K-562 + COLO205 + SK-N-BE2 + OVCAR-8; details: read-out: apparent Kd; compound concentrations: 100 nM and 1000 nM (sheet 'Samples'), CATDS: 5.0441088598544299E-2; n = 1
TP53RK = system: TP53RK; set-up: species or system human, MV4-11 + K-562 + COLO205 + SK-N-BE2 + OVCAR-8; details: read-out: apparent Kd; compound concentrations: 100 nM and 1000 nM (sheet 'Samples'), CATDS: 4.9816696124222203E-2; n = 1
CDC42 = system: CDC42; set-up: species or system human, MV4-11 + K-562 + COLO205 + SK-N-BE2 + OVCAR-8; details: read-out: apparent Kd; compound concentrations:100 nM and 1000 nM (sheet 'Samples'); n = 1
PRKCQ = system: PRKCQ; set-up: species or system human, MV4-11 + K-562 + COLO205 + SK-N-BE2 + OVCAR-8; details: read-out: apparent Kd; compound concentrations:100 nM and 1000 nM (sheet 'Samples'); n = 1
[1] = compound concentrations:100 nM and 1000 nM (sheet 'Samples')

For NS(=O)(=O)c1ccc(N/N=C2\C(=O)Nc3ccc(C(=O)NCc4ccncc4)cc32)cc1 [GSK300657X], which potency estimated from few doses (CDK16; [1]) is on record?
Its potency estimated from few doses is 486 nM.

What about the potency estimated from few doses (CDK17; [1]) of the same compound?
Its potency estimated from few doses is 957 nM.

And the potency estimated from few doses (CDK2; [1])?
The potency estimated from few doses was 567 nM.

What about the potency estimated from few doses (CSNK2A1;CSNK2A3) of the same compound?
The potency estimated from few doses was 1460 nM.

And the potency estimated from few doses (CSNK2A2)?
The potency estimated from few doses was 771 nM.

What about the potency estimated from few doses (ERCC2) of the same compound?
Its potency estimated from few doses is 2250 nM.

What about the potency estimated from few doses (MYLK3) of the same compound?
The potency estimated from few doses was 1620 nM.

What about the potency estimated from few doses (Q6ZSR9) of the same compound?
The potency estimated from few doses was 2140 nM.

And the potency estimated from few doses (TTK)?
Its potency estimated from few doses is 2100 nM.

CC(=O)Nc1cccc(C#Cc2cncnc2Nc2ccc(OCc3cccc(F)c3)c(Cl)c2)c1 [GW703087X] was tested. Which potency estimated from few doses (CDK10) did it give?
The potency estimated from few doses was 1540 nM.

Which potency estimated from few doses (CDK16; compound concentrations: 100 nM and 1000 nM (sheet 'Samples'), CATDS: 0.11881037811930099) does the source give for Cn1cc(C2=C(c3cccc(Br)c3)C(=O)NC2=O)c2ccccc21 [RO0317625-000] here?
Its potency estimated from few doses is 2310 nM.

And the potency estimated from few doses (DJA1; compound concentrations: 100 nM and 1000 nM (sheet 'Samples'), CATDS: 0.17087221308304101)?
Its potency estimated from few doses is 881 nM.

And the potency estimated from few doses (GSK3A; CATDS: 0.21400406250920001)?
Its potency estimated from few doses is 574 nM.

And the potency estimated from few doses (GSK3B; CATDS: 0.248828524546996)?
Its potency estimated from few doses is 447 nM.

What about the potency estimated from few doses (NQO2; CATDS: 0.16613061012500299) of the same compound?
The potency estimated from few doses was 935 nM.

What about the potency estimated from few doses (PDXK) of the same compound?
Its potency estimated from few doses is 1340 nM.

With CCC(NN(C)C)=C1C(=O)Nc2ccc(C(C)=O)cc21 [BI00036838] as the compound, how does the potency estimated from few doses (CDK16; compound concentrations: 100 nM and 1000 nM (sheet 'Samples'), CATDS: 6.3187514520784194E-2) read?
Its potency estimated from few doses is 753 nM.

What about the potency estimated from few doses (CDK17; compound concentrations: 100 nM and 1000 nM (sheet 'Samples'), CATDS: 5.2851487986603697E-2) of the same compound?
Its potency estimated from few doses is 1210 nM.

And the potency estimated from few doses (CDK2; compound concentrations: 100 nM and 1000 nM (sheet 'Samples'), CATDS: 4.7813901315705599E-2)?
Its potency estimated from few doses is 1640 nM.

What about the potency estimated from few doses (CDK6) of the same compound?
The potency estimated from few doses was 895 nM.

What about the potency estimated from few doses (CDK9) of the same compound?
The potency estimated from few doses was 590 nM.

And the potency estimated from few doses (CDKL5)?
Its potency estimated from few doses is 233 nM.

And the potency estimated from few doses (DYRK1A)?
The potency estimated from few doses was 569 nM.

And the potency estimated from few doses (GSK3A; CATDS: 0.31666625502072798)?
Its potency estimated from few doses is 27.3 nM.

And the potency estimated from few doses (GSK3B; CATDS: 0.45532128509290898)?
Its potency estimated from few doses is 15 nM.

And the potency estimated from few doses (MAPK14)?
Its potency estimated from few doses is 999 nM.

And the potency estimated from few doses (MAPK7)?
The potency estimated from few doses was 2060 nM.

And the potency estimated from few doses (MAPK9)?
The potency estimated from few doses was 1750 nM.

And the potency estimated from few doses (MELK)?
The potency estimated from few doses was 1940 nM.

What about the potency estimated from few doses (NQO2; CATDS: 5.78366102928662E-2) of the same compound?
Its potency estimated from few doses is 942 nM.

What about the potency estimated from few doses (PRKD2) of the same compound?
Its potency estimated from few doses is 1390 nM.

What about the potency estimated from few doses (TP53RK) of the same compound?
The potency estimated from few doses was 1440 nM.

What does the source list for CNc1nc(-c2ccc3c(N)n[nH]c3c2)cc(N2C[C@@H](C(=O)Nc3ccccc3)CC[C@H]2C)n1 [GSK2298859A]?
potency estimated from few doses (CDC42): 2140 nM; potency estimated from few doses (DJA1; [1]): 880 nM; potency estimated from few doses (PRKCQ): 1800 nM
